# Results published in PubChem BioAssay (Tox21).
# Several values for one entry are separate records, joined by “and”; a condition that tells them apart may be missing. Equal values may be shown once. Results filed as inconclusive are left out. A call without a number means that no potency is given here. More than one record can exist for a structure, and the calls need not agree. Activity calls are given as the source filed them. Unless noted, calls follow the shape of the dose curve; as a rule, active = well fitted curve in the direction sought with a large enough effect in the repeat runs; inconclusive = weak or mixed curves; inactive = no such curve, though single readings can be large; an effect the other way counts as inactive or inconclusive.
# Key:
# [1] = qHTS assay to identify small molecule antagonists of the thyroid receptor (TR) signaling pathway (AID 743065); also: series mostly up to about 70 µM; nearly all actives have a fitted effect of over 55% in size
# How it was run: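 Antagonism measured as loss of luciferase signal in GH3 cells stably carrying a TRE-luciferase reporter, co-treated with compound and T3 (1 nM final) for 23.5 h at 37 C. Viability was read in the same well by CellTiter-Fluor.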
# [2] = tested on: thyroid hormone receptor (rat, GH3 cells); experiment: qHTS assay to identify small molecule agonists of the thyroid receptor (TR) signaling pathway (AID 743066; calls by dose curve)
# [3] = biological target: Estrogen receptor (Homo sapiens) (UniProt P03372); experiment: qHTS assay to identify small molecule antagonists of the estrogen receptor alpha (ER-alpha) signaling pathway (AID 743069; active = well fitted curve in the direction sought with a large enough effect in the signal ratio in the repeat runs, not every such curve was filed as active; the % refers to the signal ratio)
# How it was run: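 ER-alpha-UAS-bla GripTite HEK293 line; 2% charcoal-stripped FBS overnight; plated, 4 hr 37C/5% CO2; cpd in DMSO + 17beta-estradiol, 18 hr 37C; LiveBLAzer B/G FRET substrate 2 hr RT; fluorescence intensity.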
# [4] = qHTS assay to identify small molecule antagonists of the estrogen receptor alpha (ER-alpha) signaling pathway - cell viability counter screen (AID 743074; calls by dose curve;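 also: HEK293 cells carrying ER-alpha-UAS-bla reporter stimulated with 17beta-estradiol; nearly all actives have a fitted effect of over 45% in size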)
# [5] = biological target: Estrogen receptor (Homo sapiens) (UniProt P03372); experiment: qHTS assay to identify small molecule agonists of the estrogen receptor alpha (ER-alpha) signaling pathway (AID 743075; calls by dose curve;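 also: HEK293 GripTite cells with ER-alpha and UAS-driven beta-lactamase reporter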)
# [6] = biological target: Estrogen receptor (Homo sapiens) (UniProt P03372); experiment: qHTS assay to identify small molecule agonists of the estrogen receptor alpha (ER-alpha) signaling pathway using the BG1 cell line (AID 743079); also: nearly all actives have a fitted effect of over 20% in size
# [7] = qHTS assay to identify small molecule antagonists of the estrogen receptor alpha (ER-alpha) signaling pathway using the BG1 cell line (AID 743080; calls by dose curve;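 also: BG1 cells stimulated with 17beta-estradiol alongside compound; series mostly up to about 70 µM; nearly all actives have a fitted effect of over 25% in size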)
# How it was run: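 Endogenous full-length ER-alpha in BG1-Luc-4E2 cells drives a stably integrated 4×ERE luciferase gene; compounds were tested against 17beta-estradiol over 21.5 h, with luminescence and multiplexed viability fluorescence recorded.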
# [8] = qHTS assay to identify small molecule antagonists of the estrogen receptor alpha (ER-alpha) signaling pathway using the BG1 cell line - cell viability counter screen (AID 743081);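 also: compound given together with 17beta-estradiol as the ER stimulus; series mostly up to about 70 µM; nearly all actives have a fitted effect of over 45% in size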
# Aromatase (Homo sapiens) = Aromatase (Homo sapiens) (UniProt P11511); experiment: qHTS assay to identify aromatase inhibitors (AID 743083); also: series mostly up to about 70 µM; nearly all actives have a fitted effect of over 55% in size
# [9] = qHTS assay to identify aromatase inhibitors - cell viability counter screen (AID 743084);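 also: cells stimulated with testosterone during compound exposure; nearly all actives have a fitted effect of over 55% in size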
# [10] = biological target: Aryl hydrocarbon receptor (Homo sapiens) (UniProt P35869); experiment: qHTS assay to identify small molecule that activate the aryl hydrocarbon receptor (AhR) signaling pathway (AID 743085); also: nearly all actives have a fitted effect of over 15% in size; also: potency is read from the fitted curve at half-maximal effect;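 as to activation: HG2L7.5c1 human HepG2 liver cells with stably integrated DRE-driven firefly reporter; series mostly up to about 70 µM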
# How it was run: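 Steps: seed HepG2-AhR-luc cells; allow 5 h at 37C; pin-transfer test compound or vehicle; incubate 24 h at 37C; add viability dye (30 min, 37C) and read fluorescence; add luciferase substrate (30 min, RT) and read luminescence.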
# [11] = qHTS assay to identify small molecule that activate the aryl hydrocarbon receptor (AhR) signaling pathway - cell viability counter screen (AID 743086);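 also: HepG2 liver cells carrying the AhR DRE luciferase reporter; series mostly up to about 70 µM; nearly all actives have a fitted effect of over 45% in size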
# How it was run: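 Cytotoxicity counter screen: CellTiter-Fluor signal (30 min, 37 C) in 4000 HepG2 cells/well carrying the DRE-luciferase reporter, following 24 h compound exposure at 37 C.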
# [12] = biological target: Peroxisome proliferator-activated receptor gamma (Homo sapiens) (UniProt P37231); experiment: qHTS assay to identify small molecule antagonists of the peroxisome proliferator-activated receptor gamma (PPARg) signaling pathway (AID 743191; calls by dose curve; also: series mostly up to about 63 µM; nearly all actives have a fitted effect of over 30% in size)
# How it was run: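 Beta-lactamase reporter under UAS control in HEK293H PPARg-bla cells; compound treatment 17 h at 37C. Read-out: fluorescence intensity after 1 h room-temperature incubation with LiveBLAzer B/G FRET substrate.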
# [13] = qHTS assay to identify small molecule antagonists of the peroxisome proliferator-activated receptor gamma (PPARg) signaling pathway - cell viability counter screen (AID 743194); also: nearly all actives have a fitted effect of over 55% in size
# How it was run: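 Viability was measured as CellTiter-Glo luminescence in GeneBLAzer PPARg UAS-bla HEK293H cells. These cells had been exposed 17 h at 37 C to compounds together with rosiglitazone at 50 nM final, with the beta-lactamase readout taken in the same wells.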
# [14] = qHTS assay for small molecule agonists of the antioxidant response element (ARE) signaling pathway - cell viability counter screen (AID 743203; calls by dose curve; also: nearly all actives have a fitted effect of over 55% in size)
# How it was run: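 Following 16 hrs of compound treatment at 37C, HepG2 cells with an ARE-controlled beta-lactamase gene were lysed with CellTiter-Glo. Luminescence was read after 30 min at room temperature.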
# [15] = qHTS assay for small molecule activators of the heat shock response signaling pathway - cell viability counter screen (AID 743209); also: nearly all actives have a fitted effect of over 50% in size
# How it was run: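 Readout: CellTiter-Glo luminescence, 30 min at room temperature. System: HSE-bla HeLa cells, 1500/well, plated overnight. Treatment: compounds in DMSO, 5 h at 37 C.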
# [16] = qHTS assay for small molecule activators of the heat shock response signaling pathway (AID 743210; active = well fitted activation curve with a large enough effect in the signal ratio in the repeat runs, with a control signal flat, not every such curve was filed as active; the % refers to the signal ratio;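 also: HeLa cells with beta-lactamase reporter driven by heat shock elements; series mostly up to about 63 µM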)
# How it was run: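 HeLa HSE-bla cells, overnight plating; cpd in DMSO 5 h, 37 C; LiveBLAzer B/G FRET substrate 2.5 h RT; fluorescence intensity read.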
# [17] = qHTS assay to identify small molecule agonists of the peroxisome proliferator-activated receptor delta (PPARd) signaling pathway - cell viability counter screen (AID 743211); also: nearly all actives have a fitted effect of over 55% in size
# How it was run: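 Viability of GeneBLAzer PPARd UAS-bla HEK293H cells was assessed after 17 h compound incubation at 37C, using CellTiter-Glo reagent added after the reporter read and luminescence recorded 30 min later.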
# [18] = biological target: Peroxisome proliferator-activated receptor gamma (Homo sapiens) (UniProt P37231); experiment: qHTS assay to identify small molecule agonists of the peroxisome proliferator-activated receptor gamma (PPARg) signaling pathway (AID 743094; active = well fitted activation curve with a large enough effect in the signal ratio in the repeat runs, not every such curve was filed as active; the % refers to the signal ratio)
# How it was run: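 Compounds dissolved in DMSO were added to PPARg UAS-bla HEK293H cells for 17 h at 37C, and reporter expression was quantified by fluorescence intensity after 1 h with LiveBLAzer B/G FRET substrate.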
# [19] = qHTS assay for small molecule agonists of the antioxidant response element (ARE) signaling pathway (AID 743202; active = well fitted activation curve with a large enough effect in the signal ratio in the repeat runs, not every such curve was filed as active; the % refers to the signal ratio)
# How it was run: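 Quantitative high-throughput format in HepG2 cells bearing an integrated ARE-beta-lactamase reporter. Compound exposure lasted 16 h at 37 C, and fluorescence was read 2 h after adding LiveBLAzer B/G substrate at room temperature.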
# Peroxisome proliferator-activated receptor gamma (Homo sapiens), sequence (P37231 whole entry, looked up): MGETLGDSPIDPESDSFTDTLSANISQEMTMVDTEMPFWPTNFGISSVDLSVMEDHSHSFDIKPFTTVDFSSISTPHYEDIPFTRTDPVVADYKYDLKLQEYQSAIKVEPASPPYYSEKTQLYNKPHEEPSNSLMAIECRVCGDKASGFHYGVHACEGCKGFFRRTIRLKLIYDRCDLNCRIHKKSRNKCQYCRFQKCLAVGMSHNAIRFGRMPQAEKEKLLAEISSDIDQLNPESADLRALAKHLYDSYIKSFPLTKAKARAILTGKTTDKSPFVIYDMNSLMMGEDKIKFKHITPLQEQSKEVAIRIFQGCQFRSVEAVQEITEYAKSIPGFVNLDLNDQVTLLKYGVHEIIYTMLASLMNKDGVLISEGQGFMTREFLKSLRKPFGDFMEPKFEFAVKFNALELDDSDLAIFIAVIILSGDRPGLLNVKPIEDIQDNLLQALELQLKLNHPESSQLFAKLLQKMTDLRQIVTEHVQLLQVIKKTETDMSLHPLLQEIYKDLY
# Estrogen receptor (Homo sapiens), sequence (P03372 whole entry, looked up): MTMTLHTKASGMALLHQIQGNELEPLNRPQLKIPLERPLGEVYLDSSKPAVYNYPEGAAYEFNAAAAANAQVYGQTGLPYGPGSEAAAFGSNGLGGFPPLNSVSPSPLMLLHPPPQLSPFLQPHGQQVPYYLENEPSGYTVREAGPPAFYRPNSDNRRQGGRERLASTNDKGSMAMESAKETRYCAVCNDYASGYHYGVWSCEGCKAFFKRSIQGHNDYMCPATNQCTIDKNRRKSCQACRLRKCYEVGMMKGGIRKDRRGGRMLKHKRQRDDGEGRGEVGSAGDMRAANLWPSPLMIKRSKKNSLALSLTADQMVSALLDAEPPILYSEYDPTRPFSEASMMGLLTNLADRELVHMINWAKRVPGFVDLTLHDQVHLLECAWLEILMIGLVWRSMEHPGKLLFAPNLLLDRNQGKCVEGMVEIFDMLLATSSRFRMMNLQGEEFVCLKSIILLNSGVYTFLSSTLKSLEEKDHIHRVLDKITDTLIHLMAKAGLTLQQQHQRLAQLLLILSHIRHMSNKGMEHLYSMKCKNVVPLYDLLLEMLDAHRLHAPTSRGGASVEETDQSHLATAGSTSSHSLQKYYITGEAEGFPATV
# Aryl hydrocarbon receptor (Homo sapiens), sequence (P35869 whole entry, looked up): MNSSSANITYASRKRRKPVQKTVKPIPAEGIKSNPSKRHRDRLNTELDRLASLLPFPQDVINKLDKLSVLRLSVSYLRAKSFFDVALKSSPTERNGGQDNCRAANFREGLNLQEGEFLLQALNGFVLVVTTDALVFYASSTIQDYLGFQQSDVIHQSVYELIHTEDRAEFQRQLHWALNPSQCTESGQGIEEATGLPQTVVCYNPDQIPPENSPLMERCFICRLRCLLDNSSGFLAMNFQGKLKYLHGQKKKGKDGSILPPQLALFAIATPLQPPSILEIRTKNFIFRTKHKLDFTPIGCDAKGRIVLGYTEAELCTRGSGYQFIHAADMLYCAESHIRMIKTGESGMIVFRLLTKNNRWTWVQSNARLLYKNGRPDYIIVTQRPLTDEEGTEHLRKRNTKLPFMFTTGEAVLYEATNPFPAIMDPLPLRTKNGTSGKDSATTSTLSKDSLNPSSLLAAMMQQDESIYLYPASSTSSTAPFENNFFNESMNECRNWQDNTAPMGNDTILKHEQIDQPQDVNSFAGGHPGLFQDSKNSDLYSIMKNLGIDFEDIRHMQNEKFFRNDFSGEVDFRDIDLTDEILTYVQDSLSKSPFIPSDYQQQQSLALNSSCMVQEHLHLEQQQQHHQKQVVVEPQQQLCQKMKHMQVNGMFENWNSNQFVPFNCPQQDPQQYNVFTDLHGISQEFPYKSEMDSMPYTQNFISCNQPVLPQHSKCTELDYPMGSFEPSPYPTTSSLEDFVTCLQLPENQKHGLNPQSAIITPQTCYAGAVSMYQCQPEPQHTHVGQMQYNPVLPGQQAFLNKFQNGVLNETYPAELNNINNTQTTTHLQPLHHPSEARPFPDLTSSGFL
# Aromatase (Homo sapiens), sequence (P11511 whole entry, looked up): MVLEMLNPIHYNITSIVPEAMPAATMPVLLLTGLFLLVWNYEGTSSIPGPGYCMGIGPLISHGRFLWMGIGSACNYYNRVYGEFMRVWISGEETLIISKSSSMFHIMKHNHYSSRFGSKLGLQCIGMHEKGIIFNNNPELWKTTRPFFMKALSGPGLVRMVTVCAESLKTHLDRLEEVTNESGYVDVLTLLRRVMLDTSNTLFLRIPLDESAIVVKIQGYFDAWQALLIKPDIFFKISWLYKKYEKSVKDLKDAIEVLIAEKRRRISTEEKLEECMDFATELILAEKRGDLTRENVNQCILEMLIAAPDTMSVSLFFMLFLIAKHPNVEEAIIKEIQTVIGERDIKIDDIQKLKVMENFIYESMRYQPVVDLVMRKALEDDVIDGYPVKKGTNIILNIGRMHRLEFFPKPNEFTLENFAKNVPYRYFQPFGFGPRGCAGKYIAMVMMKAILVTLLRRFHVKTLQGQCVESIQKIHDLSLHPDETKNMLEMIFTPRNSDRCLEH
Structure (SMILES),Potency [1],outcome [2],Potency [3],outcome [4],Potency [5],Potency [6],outcome [7],Potency [8],Potency (Aromatase (Homo sapiens)),Potency [9],Potency [10],Potency [11],outcome [12],outcome [13],Potency [14],outcome [15],outcome [16],outcome [17],outcome [18],Potency [19]
CCOCC(=O)O,inactive,inactive,inactive,inactive,inactive,inactive,inactive,inactive,inactive,inactive,inactive,inactive,inactive,inactive,inactive,inactive,inactive,inactive,–,–
CCCOC(=O)c1ccccc1,inactive,inactive,–,inactive,–,–,–,inactive,inactive,inactive,inactive,inactive,–,inactive,inactive,inactive,–,inactive,inactive,–
CCOCCOCCOCCO,inactive,inactive,–,inactive,–,–,–,inactive,inactive,inactive,inactive,inactive,inactive,inactive,inactive,inactive,inactive,inactive,inactive,–
CC(CCO)CC(C)(C)C (configuration not stated),inactive,inactive,inactive,inactive,inactive,inactive,inactive,inactive,inactive,inactive,inactive,inactive,inactive,inactive,inactive,inactive,inactive,inactive,–,–
CCCCCCO,inactive,inactive,inactive,inactive,inactive,–,inactive,inactive,inactive,inactive,inactive,inactive,inactive,inactive,inactive,inactive,inactive,inactive,inactive,–
C=C(C)CNCC,inactive,inactive,–,inactive,–,–,–,inactive,inactive,inactive,inactive,inactive,inactive,inactive,inactive,inactive,inactive,inactive,inactive,inactive
CCCCCCCCCCCCCCCCO,inactive,inactive,inactive,inactive,inactive,inactive,inactive,inactive,inactive,inactive,inactive,inactive,inactive,inactive,–,inactive,inactive,inactive,–,–
C[C@]12CCC(=O)C=C1CC[C@@H]1[C@@H]2[C@@H](O)C[C@@]2(C)[C@H]1CC[C@]2(O)C(=O)CO,inactive,inactive,–,inactive,–,–,–,inactive,inactive,inactive,inactive,inactive,inactive,inactive,inactive,inactive,inactive,inactive,inactive,–
CN(C)c1ccc(O)c2c1C[C@H]1C[C@H]3[C@H](N(C)C)C(=O)C(C(N)=O)=C(O)[C@@]3(O)C(=O)C1=C2O,inactive,inactive,inactive,inactive,inactive,inactive,inactive,inactive,inactive,inactive,inactive and 7.7 µM (active),inactive,–,inactive,–,inactive,inactive,inactive,–,inactive
